Assay results: the supplement of paper PMC10849652
Of roughly 7,900 targets only a part is listed; those with a hit were picked by preference. About 0.6% of all pairs of compound and target were hits.

What was measured:
Experiment in all cases: log2 fold change, soluble protein after heating vs DMSO (PISA); higher = thermal stabilisation; K562 cells, 10 uM, 30 min; active = over 0.2 and 3.5 SD of the protein, either way, in both replicates (recomputed)
[1] = compound: C#Cc1cccc(Nc2ncnc3cc(OCCOC)c(OCCOC)cc23)c1 [erlotinib]
Method in brief: (§1)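 K562 cells at 2×10^6 cells/mL were treated for 30 min with 10 μM compound, and aliquots were heated for 3 min over 48°C-58°C before pooling. Extraction used PBS with 0.5% NP-40 at 4°C, and soluble protein was the supernatant after 21,000xg for 90 min, measured by TMTpro 16plex LC-MS/MS with channel sums equalised. Thermal stability values, relative to control samples and from duplicates, are log2 fold changes.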

[2] = compound: C/C(=N\NC(=O)C1=CC(=CC=C1)S(=O)(=O)N2CCOCC2)/C3=C(C=CC(=C3)Cl)O
Method in brief: as §1

[3] = compound: C1=CC(=C(C=C1Cl)C2=NC3=NC=CN=C3C(=N2)NC4=CC=NC=C4)F
Method in brief: as §1

[4] = compound: C1=CC(=CC=C1C2=NC3=C(N2)C=C(C=C3)C(=O)N)OC4=CC=C(C=C4)Cl
Method in brief: as §1

[5] = compound: C1=CC2=C(C=CC(=C2)/C=C\3/C(=O)NC(=NCC4=CC=CS4)S3)N=C1
Method in brief: as §1

[6] = compound: C1=CC2=NC=CN=C2C=C1/C=C/3\C(=O)NC(=O)S3
Method in brief: as §1

[7] = compound: C1=CC=C(C=C1)C2=NC(=C(N2)C3=CC=NC=C3)C4=CC(=C(C=C4)Cl)O
Method in brief: as §1

[8] = compound: C1=CC=C2C(=C1)C3=NNC4=CC=CC(=C43)C2=O
Method in brief: as §1

[9] = compound: C1CCN(C1)C(=O)NC2=CC=CC(=C2)NC3=NC=C(C(=N3)NCCC4=CN=CN4)Br
Method in brief: as §1

[10] = compound: C1CN(CCC1(CC2=CC=C(C=C2)Cl)N)C3=NC=NC4=C3C=CN4
Method in brief: as §1

Measured: log2 fold change

ADH5 (UniProt P11766)
inactive: [1] -0.012 | [2] 0.034 | [3] 0.05 | [4] -0.016 | [5] 0.001 | [6] 0.007 | [7] -0.039 | [8] 0.002 | [9] 0.004 | [10] 0.037

ARFRP1 (UniProt Q13795)
Sequence of UniProt Q13795 (Q13795 whole entry, looked up): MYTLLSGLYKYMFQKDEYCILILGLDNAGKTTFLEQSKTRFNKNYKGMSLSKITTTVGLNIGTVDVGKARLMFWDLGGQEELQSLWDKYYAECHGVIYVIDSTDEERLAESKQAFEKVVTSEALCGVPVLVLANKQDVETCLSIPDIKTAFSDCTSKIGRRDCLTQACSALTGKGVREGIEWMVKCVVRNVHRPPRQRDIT
inactive: [1] -0.018 | [2] -0.017 | [3] 0.096 | [4] 0.008 | [5] 0.12 | [6] 0.048 | [7] 0.057 | [8] 0.015 | [9] -0.013 | [10] 0.032

ACSL3 (UniProt O95573)
active: [4] 0.351
inactive: [1] -0.005 | [2] 0.055 | [3] 0.092 | [5] 0.078 | [6] 0.031 | [7] 0.06 | [8] 0.069 | [9] -0.005 | [10] 0.039

ADD1 isoform 3 (UniProt P35611)
inactive: [1] 0.041 | [2] 0.018 | [3] -0.013 | [4] -0.022 | [5] 0.071 | [6] 0.004 | [7] -0.08 | [8] -0.018 | [9] -0.018 | [10] 0.023

ACSL1 (UniProt P33121)
inactive: [1] -0.015 | [2] 0.067 | [3] 0.017 | [4] 0.03 | [5] 0.005 | [6] 0.018 | [7] 0.057 | [8] 0.016 | [9] -0.021 | [10] 0.002

ABCA3 (UniProt Q99758)
Sequence of UniProt Q99758 (Q99758 whole entry, looked up): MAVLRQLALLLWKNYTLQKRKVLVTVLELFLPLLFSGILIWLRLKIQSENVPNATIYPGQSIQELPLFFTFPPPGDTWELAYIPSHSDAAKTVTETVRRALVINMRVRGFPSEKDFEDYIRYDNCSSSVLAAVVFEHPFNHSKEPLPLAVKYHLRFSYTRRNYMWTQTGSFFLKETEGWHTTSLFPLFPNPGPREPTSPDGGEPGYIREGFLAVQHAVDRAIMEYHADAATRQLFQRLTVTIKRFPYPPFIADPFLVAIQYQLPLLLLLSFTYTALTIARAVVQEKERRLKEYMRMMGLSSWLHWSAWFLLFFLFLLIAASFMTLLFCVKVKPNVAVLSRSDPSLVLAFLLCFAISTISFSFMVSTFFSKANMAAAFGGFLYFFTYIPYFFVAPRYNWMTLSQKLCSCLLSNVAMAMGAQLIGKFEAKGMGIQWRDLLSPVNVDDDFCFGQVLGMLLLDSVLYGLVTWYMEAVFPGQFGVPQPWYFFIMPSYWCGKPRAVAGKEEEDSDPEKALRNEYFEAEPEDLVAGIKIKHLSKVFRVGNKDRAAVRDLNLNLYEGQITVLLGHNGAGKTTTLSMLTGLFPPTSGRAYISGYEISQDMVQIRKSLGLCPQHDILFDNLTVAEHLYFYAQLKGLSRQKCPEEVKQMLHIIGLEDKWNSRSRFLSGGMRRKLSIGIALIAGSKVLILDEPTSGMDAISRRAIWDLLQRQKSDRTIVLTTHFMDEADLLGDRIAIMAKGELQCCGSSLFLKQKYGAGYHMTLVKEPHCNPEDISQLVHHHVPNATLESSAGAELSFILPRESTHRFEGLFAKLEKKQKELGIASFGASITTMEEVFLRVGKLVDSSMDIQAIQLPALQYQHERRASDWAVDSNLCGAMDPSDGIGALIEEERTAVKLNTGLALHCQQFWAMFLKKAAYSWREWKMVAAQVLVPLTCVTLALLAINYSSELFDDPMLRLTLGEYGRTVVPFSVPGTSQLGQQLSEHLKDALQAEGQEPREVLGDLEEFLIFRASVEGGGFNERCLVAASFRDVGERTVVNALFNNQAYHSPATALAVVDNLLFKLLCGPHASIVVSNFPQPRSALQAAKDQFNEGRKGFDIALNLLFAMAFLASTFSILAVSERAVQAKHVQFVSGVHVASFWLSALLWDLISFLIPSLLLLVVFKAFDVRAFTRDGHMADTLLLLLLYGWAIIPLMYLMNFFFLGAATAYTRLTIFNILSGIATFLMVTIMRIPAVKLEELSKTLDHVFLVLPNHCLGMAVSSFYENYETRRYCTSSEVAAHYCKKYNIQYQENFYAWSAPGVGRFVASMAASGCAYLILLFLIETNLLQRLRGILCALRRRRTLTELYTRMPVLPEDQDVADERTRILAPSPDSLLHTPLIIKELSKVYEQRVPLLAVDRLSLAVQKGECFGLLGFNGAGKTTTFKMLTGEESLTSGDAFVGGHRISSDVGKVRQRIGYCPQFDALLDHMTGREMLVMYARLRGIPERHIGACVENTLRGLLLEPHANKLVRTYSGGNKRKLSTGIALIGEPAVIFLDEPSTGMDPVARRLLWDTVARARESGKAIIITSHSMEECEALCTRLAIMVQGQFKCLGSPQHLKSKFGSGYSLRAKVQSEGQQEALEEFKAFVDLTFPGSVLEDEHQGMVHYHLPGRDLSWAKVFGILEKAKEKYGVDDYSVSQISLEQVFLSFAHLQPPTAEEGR
inactive: [1] 0.011 | [2] 0.087 | [3] 0.002 | [4] 0.057 | [5] -0.027 | [6] -0.056 | [7] 0.01 | [8] 0.031 | [9] 0.094 | [10] -0.034

ALDH1B1 (UniProt P30837)
inactive: [1] 0 | [2] 0.073 | [3] 0.066 | [4] 0.081 | [5] 0.062 | [6] -0.009 | [7] 0.044 | [8] 0.065 | [9] -0.028 | [10] 0.043

ADD3 (UniProt Q9UEY8)
inactive: [1] 0.018 | [2] 0 | [3] -0.008 | [4] 0.025 | [5] 0.02 | [6] 0.013 | [7] -0.025 | [8] -0.024 | [9] -0.015 | [10] 0.031

ASNS (UniProt P08243)
inactive: [1] 0.006 | [2] 0.004 | [3] 0.053 | [4] -0.015 | [5] 0.012 | [6] -0.011 | [7] 0.034 | [8] -0.008 | [9] 0.002 | [10] 0.02

ARMC10 (UniProt Q8N2F6)
inactive: [1] -0.021 | [2] 0.044 | [3] -0.092 | [4] -0.066 | [5] 0.005 | [6] 0.006 | [7] -0.034 | [8] 0.016 | [9] 0.003 | [10] -0.023

AP2A1 (UniProt O95782)
inactive: [1] -0.019 | [2] 0.012 | [3] -0.035 | [4] 0.003 | [5] -0.041 | [6] 0.003 | [7] 0.057 | [10] -0.038
active: [8] -0.381 | [9] -0.527

ATP6V1H (UniProt Q9UI12)
inactive: [1] -0.055 | [2] 0.015 | [3] 0.034 | [4] 0.035 | [5] -0.008 | [6] 0.045 | [7] -0.131 | [8] 0.024 | [9] -0.051 | [10] -0.097

ABHD11 (UniProt Q8NFV4)
inactive: [1] 0.03 | [2] -0.041 | [3] 0.078 | [4] -0.033 | [5] 0.113 | [6] -0.067 | [7] 0.045 | [8] 0.043 | [9] -0.079 | [10] 0.01

ALDH2 (UniProt P05091)
inactive: [1] -0.009 | [2] 0.121 | [3] 0.039 | [4] 0.021 | [5] 0.096 | [6] 0.022 | [7] -0.019 | [8] 0.097 | [9] -0.041 | [10] 0.02

ARPP19 (UniProt P56211)
Sequence of UniProt P56211 (P56211 whole entry, looked up): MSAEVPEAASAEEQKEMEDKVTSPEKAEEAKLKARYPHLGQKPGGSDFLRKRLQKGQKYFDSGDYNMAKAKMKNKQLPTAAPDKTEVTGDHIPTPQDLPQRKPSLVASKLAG
inactive: [1] -0.01 | [2] 0.003 | [3] 0.076 | [4] -0.032 | [5] -0.061 | [6] 0.041 | [7] 0.026 | [8] 0.014 | [9] -0.024 | [10] -0.018

ATP7B (UniProt P35670)
Sequence of UniProt P35670 (P35670 whole entry, looked up): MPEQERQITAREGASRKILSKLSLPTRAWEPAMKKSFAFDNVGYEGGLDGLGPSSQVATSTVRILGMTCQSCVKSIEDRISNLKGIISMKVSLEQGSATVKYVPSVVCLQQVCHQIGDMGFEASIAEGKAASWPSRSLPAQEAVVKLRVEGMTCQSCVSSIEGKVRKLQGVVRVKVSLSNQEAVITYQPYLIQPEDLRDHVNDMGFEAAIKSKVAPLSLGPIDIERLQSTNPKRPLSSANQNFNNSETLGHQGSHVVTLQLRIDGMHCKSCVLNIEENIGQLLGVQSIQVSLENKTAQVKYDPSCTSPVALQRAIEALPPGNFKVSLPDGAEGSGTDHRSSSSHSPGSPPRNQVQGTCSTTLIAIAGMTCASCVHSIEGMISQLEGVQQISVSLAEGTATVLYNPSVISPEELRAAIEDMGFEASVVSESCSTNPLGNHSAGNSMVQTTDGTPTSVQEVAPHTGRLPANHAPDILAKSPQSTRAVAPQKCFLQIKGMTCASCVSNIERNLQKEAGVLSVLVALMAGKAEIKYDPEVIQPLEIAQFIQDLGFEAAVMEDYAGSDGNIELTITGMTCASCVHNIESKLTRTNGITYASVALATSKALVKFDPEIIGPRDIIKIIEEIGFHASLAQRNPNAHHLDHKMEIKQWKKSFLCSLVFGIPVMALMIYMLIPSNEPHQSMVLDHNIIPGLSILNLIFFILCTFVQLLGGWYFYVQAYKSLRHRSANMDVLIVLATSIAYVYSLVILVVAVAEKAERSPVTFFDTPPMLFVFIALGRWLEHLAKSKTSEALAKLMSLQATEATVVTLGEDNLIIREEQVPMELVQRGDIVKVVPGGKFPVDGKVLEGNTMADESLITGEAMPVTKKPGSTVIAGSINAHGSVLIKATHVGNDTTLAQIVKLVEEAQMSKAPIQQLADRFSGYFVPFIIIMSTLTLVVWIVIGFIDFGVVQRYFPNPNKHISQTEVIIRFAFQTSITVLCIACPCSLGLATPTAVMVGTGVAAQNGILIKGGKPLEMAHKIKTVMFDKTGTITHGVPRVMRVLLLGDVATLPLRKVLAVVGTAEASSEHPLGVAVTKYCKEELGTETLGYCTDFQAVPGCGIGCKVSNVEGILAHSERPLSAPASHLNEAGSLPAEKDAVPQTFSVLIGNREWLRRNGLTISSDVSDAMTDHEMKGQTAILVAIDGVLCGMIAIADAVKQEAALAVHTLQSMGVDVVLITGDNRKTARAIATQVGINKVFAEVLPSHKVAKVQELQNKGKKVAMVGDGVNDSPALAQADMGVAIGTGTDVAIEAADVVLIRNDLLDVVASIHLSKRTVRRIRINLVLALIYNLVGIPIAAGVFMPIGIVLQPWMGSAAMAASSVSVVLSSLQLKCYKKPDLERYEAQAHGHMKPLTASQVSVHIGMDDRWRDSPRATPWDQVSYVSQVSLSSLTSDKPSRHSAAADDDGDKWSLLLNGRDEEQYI
inactive: [1] -0.005 | [2] 0.073 | [3] -0.037 | [4] 0.051 | [5] 0.119 | [6] 0.01 | [7] 0.077 | [8] -0.009 | [9] -0.075 | [10] -0.052

ATG4B isoform 2 (UniProt Q9Y4P1)
inactive: [1] -0.008 | [2] 0.078 | [3] 0.017 | [4] 0.178 | [5] 0.118 | [6] 0.089 | [7] 0.143 | [8] -0.046 | [9] -0.087 | [10] -0.033

AGRN (UniProt O00468)
active: [7] 0.366
inactive: [1] 0.064 | [2] -0.013 | [3] -0.039 | [4] -0.125 | [5] 0.071 | [6] -0.048 | [8] 0.024 | [9] -0.091 | [10] 0.05

BLOC1S3 (UniProt Q6QNY0)
inactive: [1] 0.027 | [2] -0.009 | [3] 0.04 | [4] -0.003 | [5] 0.093 | [6] 0.012 | [7] 0.031 | [8] -0.052 | [9] -0.032 | [10] 0.052

ALG11 (UniProt Q2TAA5)
inactive: [1] -0.015 | [2] 0.042 | [3] 0.075 | [4] 0.013 | [5] 0.074 | [6] 0.054 | [7] 0.009 | [8] -0.048 | [9] -0.045 | [10] -0.014

AKAP8 (UniProt O43823)
inactive: [1] -0.056 | [2] 0.032 | [3] 0.074 | [4] 0.039 | [5] -0.028 | [6] -0.004 | [7] -0.039 | [8] -0.068 | [9] 0.015 | [10] 0.018

AP2B1 isoform 2 (UniProt P63010)
active: [9] -0.225
inactive: [1] -0.021 | [2] 0.017 | [3] -0.01 | [4] 0.003 | [5] 0.004 | [6] -0.009 | [7] -0.004 | [8] -0.158 | [10] -0.003

AHCYL1 (UniProt O43865)
inactive: [1] 0.083 | [2] -0.032 | [3] -0.008 | [4] -0.042 | [5] 0.001 | [6] 0.086 | [7] 0.09 | [8] 0.118 | [9] 0.077 | [10] 0.104

ANP32E (UniProt Q9BTT0)
Sequence of UniProt Q9BTT0 (Q9BTT0 whole entry, looked up): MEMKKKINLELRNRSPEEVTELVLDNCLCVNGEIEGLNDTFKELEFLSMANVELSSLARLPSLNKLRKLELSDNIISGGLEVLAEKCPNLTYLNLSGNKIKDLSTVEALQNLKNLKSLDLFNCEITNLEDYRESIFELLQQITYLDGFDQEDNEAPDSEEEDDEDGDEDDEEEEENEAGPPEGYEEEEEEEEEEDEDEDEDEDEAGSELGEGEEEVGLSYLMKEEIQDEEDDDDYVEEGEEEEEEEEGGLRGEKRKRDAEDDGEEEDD
inactive: [1] 0.211 | [2] 0.038 | [3] 0.114 | [4] -0.062 | [5] 0.027 | [6] -0.025 | [7] 0 | [8] -0.014 | [9] -0.026 | [10] -0.084

ATP11A (UniProt P98196)
Sequence of UniProt P98196 (P98196 whole entry, looked up): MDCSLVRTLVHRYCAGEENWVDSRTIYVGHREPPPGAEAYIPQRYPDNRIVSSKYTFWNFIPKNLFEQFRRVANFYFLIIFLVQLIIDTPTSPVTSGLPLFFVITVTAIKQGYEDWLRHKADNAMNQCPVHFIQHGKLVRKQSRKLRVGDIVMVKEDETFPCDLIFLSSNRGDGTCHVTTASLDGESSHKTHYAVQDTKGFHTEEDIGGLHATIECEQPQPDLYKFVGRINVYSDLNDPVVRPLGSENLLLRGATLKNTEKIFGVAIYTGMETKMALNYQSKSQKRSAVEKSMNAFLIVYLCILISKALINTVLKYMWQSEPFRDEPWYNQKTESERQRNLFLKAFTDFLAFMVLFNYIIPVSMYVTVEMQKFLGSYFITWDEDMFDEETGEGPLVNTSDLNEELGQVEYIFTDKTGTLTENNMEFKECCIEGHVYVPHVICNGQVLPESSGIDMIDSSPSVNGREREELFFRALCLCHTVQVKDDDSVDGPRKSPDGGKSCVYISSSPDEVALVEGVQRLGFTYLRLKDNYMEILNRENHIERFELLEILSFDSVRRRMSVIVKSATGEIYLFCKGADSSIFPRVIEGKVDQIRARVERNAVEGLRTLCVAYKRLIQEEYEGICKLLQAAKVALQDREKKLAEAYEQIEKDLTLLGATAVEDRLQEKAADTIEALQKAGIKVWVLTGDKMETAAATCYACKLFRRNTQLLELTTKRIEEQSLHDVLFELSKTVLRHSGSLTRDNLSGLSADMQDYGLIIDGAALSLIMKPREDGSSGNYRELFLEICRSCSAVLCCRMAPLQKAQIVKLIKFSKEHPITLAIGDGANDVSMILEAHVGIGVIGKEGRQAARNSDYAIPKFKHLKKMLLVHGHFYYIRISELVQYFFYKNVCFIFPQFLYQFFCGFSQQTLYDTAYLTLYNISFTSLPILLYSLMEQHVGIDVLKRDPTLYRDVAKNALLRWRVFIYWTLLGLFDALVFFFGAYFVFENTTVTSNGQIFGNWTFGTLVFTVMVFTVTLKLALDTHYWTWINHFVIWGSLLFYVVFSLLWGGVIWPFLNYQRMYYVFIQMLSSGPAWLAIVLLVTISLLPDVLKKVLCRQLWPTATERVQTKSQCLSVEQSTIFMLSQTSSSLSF
inactive: [1] -0.038 | [2] 0.015 | [3] 0.004 | [4] 0.005 | [5] -0.038 | [6] 0.035 | [7] -0.048 | [8] -0.085 | [9] -0.035 | [10] 0.012

ADK (UniProt P55263)
inactive: [1] 0.293 | [2] -0.034 | [3] 0.06 | [4] -0.062 | [5] 0.079 | [6] 0.005 | [7] 0.035 | [8] 0.042 | [9] -0.032 | [10] 0.085

ACSF3 (UniProt Q4G176)
inactive: [1] 0.07 | [2] -0.066 | [3] 0.057 | [4] -0.155 | [5] -0.104 | [6] 0.04 | [7] 0.028 | [8] 0.022 | [9] -0.001 | [10] -0.038
